The values below come from PubChem BioAssay.

Values joined by “and” are separate entries in the source; they are usually repeats but may differ in a detail not shown here. Identical values can stand only once. A structure can be active in one record and inactive in another. Active and inactive are the calls of the source.

Assay [1] can be described thus: binders of probe aFSTL3 on microarray, primary screen, stem cell growth factor project, biochemical, small-molecule microarray, fluorescence 635/667 (AID 1064).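 Also: measures binding of the biotinylated anti-FSTL3 antibody to printed compounds.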 As to conditions: higher = more signal.
The nature of assay [2]: binders from COS7 lysate, DM2A8 probe, primary screen, torsin A project, cell lysate, small-molecule microarray, fluorescence 635/667 (AID 1065). The conditions noted are these: higher = more signal, COS7 lysate expressing mutant human TOR1A.
The nature of assay [3]: binders of probe aFGF2 on microarray, primary screen, stem cell growth factor project, biochemical, small-molecule microarray, fluorescence 635/667 (AID 1067).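 Also: measures binding of biotinylated aFGF2 protein to printed compounds on slides; z-score merges feature fluorescence and signal-to-noise across triplicate slides.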 The conditions noted are these: higher = more signal.
Assay [4] in a line: binders of probe aFGF10 on microarray, primary screen, stem cell growth factor project, biochemical, small-molecule microarray, fluorescence 635/667 (AID 1071).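 Also: score merges 667 nm spot intensity and signal to noise from triplicate slides.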 As to conditions: higher = more signal.
In assay [5] the target is Neurogenic locus notch homolog protein 2 (Homo sapiens) (UniProt Q04721). As to the kind of experiment: Notch2 binders on small-molecule microarrays, primary screen, biochemical, small-molecule microarray, 635 nm fluorescence, stem cell growth factors (AID 1073). As to conditions: Notch2 binding, higher = more signal.
Assay [6] concerns the target Pro-neuregulin-1, membrane-bound isoform (Homo sapiens) (UniProt Q02297). Briefly: NRG1 binders on small-molecule microarrays, primary screen, psychiatric disease protein project, biochemical, small-molecule microarray, fluorescence 635/667 (AID 1075).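 Also: score combines 667 nm spot fluorescence with signal to noise.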 As to conditions: NRG1 binding, 635 nm fluorescence, higher = more signal.
In assay [7] the test system is Neuregulin-1 EGF-like domain. Briefly: binders of neuregulin-1 EGF-like domain, primary screen, biochemical, small-molecule microarray, 635 nm fluorescence (AID 1081).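 Also: binding of the protein to compounds printed on small-molecule microarray slides.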 The conditions noted are these: small-molecule microarray binding, higher = more signal.
The nature of assay [8]: FRG1 promoter luciferase signal modulators, primary screen, FRG1 inhibition for FSHD, cell-based, C2C12 myotubes, firefly/Renilla luciferase, luminescence (AID 1084). The conditions noted are these: higher = more signal, called active from +8 up or from −8 down.
Assay [9] in a line: binders of probe aFST on microarray, primary screen, stem cell growth factor project, biochemical, small-molecule microarray, fluorescence 635/667 (AID 1086).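 Also: score merges 667 nm fluorescence with signal-to-noise of each printed compound spot.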 As to conditions: higher = more signal.
The nature of assay [10]: binders of probe aHhip on microarray, primary screen, stem cell growth factor project, biochemical, small-molecule microarray, fluorescence 635/667 (AID 1087).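 Also: score merges spot fluorescence at 667nm with spot signal to noise ratio.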 As to conditions: higher = more signal.
In assay [11] the test system is PRMT1 (protein arginine N-methyltransferase 1). Briefly: PRMT1 binders on small-molecule microarrays, primary screen, biochemical, small-molecule microarray, 635 nm fluorescence (AID 1088).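 Also: binding of Prmt1 protein to compounds spotted on small-molecule microarray slides.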 As to conditions: small-molecule microarray binding, higher = more signal.
The nature of assay [12]: yeast growth modulation, basal conditions, primary screen, YJM789 clinical isolate, OD600, 24 h (AID 1089).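 Also: growth of clinical yeast isolate S. cerevisiae YJM 789 seeded 1000 cells per well; test concentration not given here.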 The conditions noted are these: S. cerevisiae YJM789 growth, higher = more signal, called active from +8 up or from −8 down.
Assay [13] in a line: fission yeast growth modulation, primary screen, strain 972, OD600, 24 h, no modulator (AID 1090).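 Also: basal condition with compound alone and no growth modifier present; test concentration not given here.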 As to conditions: S. pombe 972 growth, higher = more signal, called active from +8 up or from −8 down.
A short description of assay [14]: S. cerevisiae growth modulation with rapamycin, primary screen, strain BY4716, OD600, 96 h (AID 1091). Also: test concentration not given here. As to conditions: higher = more signal, called active from +8 up or from −8 down.
Assay [15] deals with Torsin-1A-interacting protein 2 (Homo sapiens) (UniProt Q8NFQ8). Briefly: LULL1 binders on small-molecule microarray, primary screen, cell lysate, human LULL1 lysate, 635/667 nm fluorescence (AID 1092).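 Also: probe is lysate of COS7 cells overexpressing human LULL1; score merges per-feature 667 nm fluorescence with signal-to-noise.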 The conditions noted are these: hLULL1 lysate binding, 635 nm fluorescence, higher = more signal.
Chain of Torsin-1A-interacting protein 2 (Homo sapiens) (Q8NFQ8 whole entry, looked up): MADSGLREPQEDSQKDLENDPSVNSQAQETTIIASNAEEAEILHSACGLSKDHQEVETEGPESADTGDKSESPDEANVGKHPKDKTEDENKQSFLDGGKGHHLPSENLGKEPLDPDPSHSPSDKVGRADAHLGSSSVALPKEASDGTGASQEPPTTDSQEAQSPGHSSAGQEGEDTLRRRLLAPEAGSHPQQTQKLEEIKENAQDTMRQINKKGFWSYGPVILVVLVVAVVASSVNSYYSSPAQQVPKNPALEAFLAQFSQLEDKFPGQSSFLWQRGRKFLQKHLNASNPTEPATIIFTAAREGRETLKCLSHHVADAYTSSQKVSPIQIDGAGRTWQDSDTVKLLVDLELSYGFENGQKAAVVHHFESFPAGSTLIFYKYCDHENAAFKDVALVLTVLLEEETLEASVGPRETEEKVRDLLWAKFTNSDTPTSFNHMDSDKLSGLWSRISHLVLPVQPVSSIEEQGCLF
Assay [16] in a line: E. coli growth modulation, two-sided OD650, primary screen, E. coli filamentation project, strain DRC41, 24 h (AID 1093).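 Also: MC1000 strain lacking acrAB efflux and sulA so SOS filamentation is blocked; test concentration not given here.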 As to conditions: OD650, 24 h, higher = more signal, called active from +8 up or from −8 down.
A short description of assay [17]: small-molecule microarray binders of probe aLefty2, primary screen, biochemical, biotinylated probe, 635/667 nm fluorescence (AID 1094).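 Also: score merges spot fluorescence near 667 nm with spot signal-to-noise ratio.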 As to conditions: higher = more signal.
In assay [18] the test system is Noggin (protein binding on small-molecule microarray). Briefly: Noggin binders on small-molecule microarray, primary screen, biochemical, 635/667 nm fluorescence (AID 1095).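 Also: score merges 667 nm feature fluorescence with signal to noise over triplicate slides.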 The conditions noted are these: 635 nm fluorescence, higher = more signal.
Assay [19] deals with Neurogenic locus notch homolog protein 3 (Homo sapiens) (UniProt Q9UM47). Briefly: NOTCH3 binders on small-molecule microarray, primary screen, biochemical, 635/667 nm fluorescence (AID 1096). As to conditions: NOTCH3 binding, 635 nm fluorescence, higher = more signal.
Chain of Neurogenic locus notch homolog protein 3 (Homo sapiens) (Q9UM47 whole entry, looked up): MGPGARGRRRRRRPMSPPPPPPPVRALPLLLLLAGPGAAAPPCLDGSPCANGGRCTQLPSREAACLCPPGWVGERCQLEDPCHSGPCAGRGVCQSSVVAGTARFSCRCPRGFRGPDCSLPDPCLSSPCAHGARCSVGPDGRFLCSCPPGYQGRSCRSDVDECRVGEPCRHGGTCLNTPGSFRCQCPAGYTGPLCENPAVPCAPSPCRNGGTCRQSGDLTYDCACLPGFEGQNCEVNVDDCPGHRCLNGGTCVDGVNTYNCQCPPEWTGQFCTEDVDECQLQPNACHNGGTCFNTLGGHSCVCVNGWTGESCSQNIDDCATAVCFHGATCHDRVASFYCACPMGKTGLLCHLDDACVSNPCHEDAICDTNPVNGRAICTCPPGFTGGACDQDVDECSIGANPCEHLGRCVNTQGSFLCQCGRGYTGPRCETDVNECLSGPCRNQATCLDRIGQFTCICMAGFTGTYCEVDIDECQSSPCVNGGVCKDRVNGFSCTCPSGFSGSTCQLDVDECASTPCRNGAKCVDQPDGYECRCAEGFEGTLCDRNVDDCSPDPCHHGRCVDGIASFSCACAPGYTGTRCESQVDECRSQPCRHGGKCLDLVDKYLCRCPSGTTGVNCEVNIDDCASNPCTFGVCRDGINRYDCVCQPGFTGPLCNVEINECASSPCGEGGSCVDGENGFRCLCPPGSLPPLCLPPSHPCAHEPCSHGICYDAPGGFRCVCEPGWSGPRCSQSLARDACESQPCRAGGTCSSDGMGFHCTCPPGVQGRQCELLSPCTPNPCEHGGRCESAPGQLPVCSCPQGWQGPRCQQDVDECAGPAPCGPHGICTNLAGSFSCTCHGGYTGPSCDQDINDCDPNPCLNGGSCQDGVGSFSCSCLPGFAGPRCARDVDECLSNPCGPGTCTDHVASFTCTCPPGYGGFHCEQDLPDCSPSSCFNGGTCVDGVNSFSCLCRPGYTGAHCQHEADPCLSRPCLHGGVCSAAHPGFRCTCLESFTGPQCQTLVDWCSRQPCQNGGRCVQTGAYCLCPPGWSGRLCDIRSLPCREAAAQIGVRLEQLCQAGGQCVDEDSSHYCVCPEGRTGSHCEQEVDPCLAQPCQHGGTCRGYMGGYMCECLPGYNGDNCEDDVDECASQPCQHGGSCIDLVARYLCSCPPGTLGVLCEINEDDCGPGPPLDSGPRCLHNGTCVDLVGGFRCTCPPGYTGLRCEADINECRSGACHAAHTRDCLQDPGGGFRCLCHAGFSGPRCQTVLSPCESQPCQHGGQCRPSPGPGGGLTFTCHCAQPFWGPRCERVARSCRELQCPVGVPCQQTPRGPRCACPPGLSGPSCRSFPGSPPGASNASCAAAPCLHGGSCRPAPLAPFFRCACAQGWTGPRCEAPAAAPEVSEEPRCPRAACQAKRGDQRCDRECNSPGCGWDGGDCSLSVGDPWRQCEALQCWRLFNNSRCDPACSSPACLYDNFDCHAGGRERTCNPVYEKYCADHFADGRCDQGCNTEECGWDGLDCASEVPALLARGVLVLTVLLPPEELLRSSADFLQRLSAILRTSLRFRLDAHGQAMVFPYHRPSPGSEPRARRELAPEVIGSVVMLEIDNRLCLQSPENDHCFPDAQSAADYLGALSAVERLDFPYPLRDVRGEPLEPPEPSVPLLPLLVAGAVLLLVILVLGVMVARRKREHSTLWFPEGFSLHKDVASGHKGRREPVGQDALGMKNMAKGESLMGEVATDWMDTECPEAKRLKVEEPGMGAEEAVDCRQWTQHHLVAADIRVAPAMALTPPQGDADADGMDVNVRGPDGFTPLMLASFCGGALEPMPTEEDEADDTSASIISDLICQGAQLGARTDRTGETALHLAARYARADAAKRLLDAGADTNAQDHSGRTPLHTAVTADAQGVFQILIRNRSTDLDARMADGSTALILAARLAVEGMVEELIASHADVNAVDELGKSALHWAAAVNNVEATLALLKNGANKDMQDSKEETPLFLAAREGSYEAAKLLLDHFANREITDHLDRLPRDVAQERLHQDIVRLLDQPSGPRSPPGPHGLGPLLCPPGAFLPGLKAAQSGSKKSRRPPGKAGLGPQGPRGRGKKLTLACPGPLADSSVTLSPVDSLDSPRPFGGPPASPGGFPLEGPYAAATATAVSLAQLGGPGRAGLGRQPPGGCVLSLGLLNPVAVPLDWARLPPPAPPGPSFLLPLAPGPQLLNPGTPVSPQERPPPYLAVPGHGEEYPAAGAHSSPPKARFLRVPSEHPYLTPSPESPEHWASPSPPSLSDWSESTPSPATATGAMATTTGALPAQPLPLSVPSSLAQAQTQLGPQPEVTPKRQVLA
Assay [20] is described as follows: small-molecule microarray binders of probe aEGFR, primary screen, biochemical, biotinylated probe, 635/667 nm fluorescence (AID 1097).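 Also: probe is a biotinylated anti-EGFR antibody binding compounds printed on slides; score combines fluorescence near 667 nm and signal to noise of each spot.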 The conditions noted are these: higher = more signal.

Chain of Pro-neuregulin-1, membrane-bound isoform (Homo sapiens) (Q02297 whole entry, looked up, the tested form may be a part, canonical isoform): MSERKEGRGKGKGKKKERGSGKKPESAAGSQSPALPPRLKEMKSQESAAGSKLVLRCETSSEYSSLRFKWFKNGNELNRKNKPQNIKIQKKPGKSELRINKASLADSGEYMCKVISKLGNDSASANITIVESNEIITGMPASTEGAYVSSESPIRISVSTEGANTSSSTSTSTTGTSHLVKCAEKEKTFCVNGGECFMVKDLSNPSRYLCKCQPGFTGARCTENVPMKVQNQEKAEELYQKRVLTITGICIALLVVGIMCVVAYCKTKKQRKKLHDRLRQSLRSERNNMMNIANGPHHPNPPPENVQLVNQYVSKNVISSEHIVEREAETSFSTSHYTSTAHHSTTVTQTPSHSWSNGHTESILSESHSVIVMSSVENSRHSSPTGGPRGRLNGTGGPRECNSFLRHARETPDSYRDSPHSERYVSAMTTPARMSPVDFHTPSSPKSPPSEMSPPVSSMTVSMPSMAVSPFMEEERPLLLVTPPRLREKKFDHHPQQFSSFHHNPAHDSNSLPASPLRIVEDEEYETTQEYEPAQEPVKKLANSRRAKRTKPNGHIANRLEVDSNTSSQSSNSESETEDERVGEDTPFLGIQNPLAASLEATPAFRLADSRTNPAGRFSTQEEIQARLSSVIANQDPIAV

With `CCOC(=O)CCN1C(=O)[C@H]2[C@H]3[C@H](O)[C@H](O)CC(=NNC(=O)OCC)[C@@H]3CC[C@H]2C1=O`, the composite z-score in [1] is -0.144; in assay [2] it was 0.303; in assay [3] it was -0.0459; in assay [4], 0.348; in assay [5], 0.708; in [6] it was -0.388. Besides, the composite z-score in assay [7] was -0.0801; in assay [9], 0.62; in assay [10], -0.0994; in [11], 0.763; in assay [15] it was 0.45; in [17], 0.0634. Moreover, the composite z-score in assay [18] was 0.531; in assay [19], 0.316; in assay [20], 0.095. The z-score is 0.142 (inactive) in assay [8]; -0.373 (inactive) in assay [12]; -0.769 (inactive) in assay [13]; -0.491 (inactive) in assay [14]; 0.441 (inactive) in [16].

As to `CCOC(=O)c1ccc(NC(=O)O[C@H]2[C@H](OC(=O)Nc3ccccc3)[C@H](OC(=O)Nc3ccccc3)[C@@H](OC)O[C@@H]2CO)cc1`, the composite z-score in assay [1] was 0.496 and 0.0126; in [2], 1.19 and 1.58; in assay [3], 0.171 and 0.0495; in assay [4], 1.2 and 0.986; in [5] it was 1.44 and 0.73; in assay [6], 1.68 and 1.8. The composite z-score in assay [7] is 1.3 and 1.35; in assay [9], 1.18 and 0.937; in assay [10] it was -0.24 and -0.141; in [11] it was 1.53; in [15], 3.01 and 3.02; in [17], 0.375 and 0.0544. Also, the composite z-score in [18] is 0.536 and 1.04; in assay [19] it was 1.04 and 1.05; in assay [20], 0.445 and -0.0118. The z-score in assay [8] is 0.822 (inactive) and -1.03 (inactive); in assay [12], 1.65 (inactive) and 0.863 (inactive); in assay [13], 1.87 (inactive) and 1.43 (inactive); in assay [14] it was -1.19 (inactive) and 8.89 (active); in [16], 0.626 (inactive) and 0.455 (inactive).

With `CO[C@@H]1COC(=O)CC=C[C@H](C)COC(=O)[C@H](C)NC(=O)CC=C[C@H]1C`, the composite z-score is -0.563 in [1]; 1.75 in assay [2]; -0.203 in assay [3]; 0.126 in assay [4]; 0.269 in [5]; -0.557 in [6]. The composite z-score in [7] is -0.139; in [9], -0.118; in [10] it was 0.0505; in [11], 1.38; in [15], -0.654; in assay [17], -0.235. For the same compound, the composite z-score in assay [18] was 1.68; in assay [19], 0.438; in assay [20], -0.157. In addition, the z-score in assay [8] is -0.87 (inactive); in [12], 1.19 (inactive); in assay [13] it was 1.04 (inactive); in [14] it was 1.25 (inactive); in assay [16] it was 0.18 (inactive).

Turning to `C=C[C@@H](OC)[C@H](O)c1ccc(OCCO)cc1`, the composite z-score in assay [1] is -0.145 and 0.184; in assay [2], -0.492 and -1.23; in assay [3] it was -0.206 and -0.178; in assay [4] it was -0.976 and -0.915; in assay [5] it was -1.07 and -1.57; in assay [6] it was -0.748 and -0.394. Besides, the composite z-score is -0.0048 and 0.0968 in assay [7]; -0.984 and -1.26 in assay [9]; -0.236 and -0.196 in [10]; 0.194 and -0.0886 in assay [11]; 1.5 and -0.567 in [15]; -0.0466 and -0.0666 in assay [17]. The composite z-score was -0.902 and -0.131 in assay [18]; -0.19 and -0.876 in [19]; -0.383 and -0.265 in [20]. Besides, the z-score was 1.74 (inactive) and 0.386 (inactive) in assay [8]; -0.0303 (inactive) and -2.64 (inactive) in [12]; 0.331 (inactive) and -1.68 (inactive) in [13]; -0.603 (inactive) and -0.883 (inactive) in assay [14]; -0.443 (inactive) and 2.25 (inactive) in [16].
